Laboratory results from PubChem BioAssay AID2315 (National Center for Advancing Translational Sciences (NCATS), 2010).
The whole screen tested about 290,000 compounds, of which about 27,000 (9.3%) were called active. No stated cut-off is given here; in the data, active means inhibition mostly above about 28% (no sharp cut-off); inactive means mostly below about 43%. What follows is part of a selection rich in actives, with near analogues and random picks from the rest.

Assay: A qHTS for Small Molecule Inhibitors of Shiga Toxin; further: 0% is about no effect
Details: Vero cells, Shiga toxin protein synthesis inhibition reporter; at 38.7 µM, active compounds read high

Row | Compound | inhibition
1 | CCCOc1ccc(C2=CSC3=NCCN23)cc1Cl | -7.6% (inactive)
2 | CSc1nsc(SCC(=O)Nc2cc(C(=O)O)ccc2C)n1 | -7.57% (inactive)
3 | CC(C)=CCCC1(C)C=Cc2c(ccc3c2[nH]c2cc(O)c(C)cc23)O1 (stereo unspecified) | 23.1% (inactive)
4 | O=C(CN1C(=O)S/C(=C\c2ccccc2F)C1=O)NCCCn1ccnc1 | 1.8% (inactive)
5 | Fc1ccccc1OCCSc1nc2ccccc2o1 | 110% (active)
6 | O=C(Nc1cccc(-c2nnc(-c3ccccc3)o2)c1)C1CCCO1 (stereo unspecified) | 85% (active)
7 | CN1C(=O)[C@H]2[C@@H](C3CC3)N3C(=O)CN(Cc4ccccc4)C(=O)[C@@]3(C)[C@H]2C1=O | 1.87% (inactive)
8 | O=C(Cc1cccs1)Nc1cccc(-c2nc3ccccc3[nH]2)c1 | 3.19% (inactive)
9 | O=C(NCCN1CCN(C(=O)c2cccc([N+](=O)[O-])c2)CC1)C(=O)NCc1ccc(Cl)cc1 | -5.68% (inactive)
10 | COc1ccc(OC)c(C(O)c2nc3ccccc3n2C)c1 (stereo unspecified) | -12.2% (inactive)
11 | CNC(=O)c1csc(-c2ccccc2)n1 | 25.9% (inactive)
12 | Cc1ccc(NC(=O)CCC(=O)c2ccc(Br)cc2)cc1 | -4.63% (inactive)
13 | CCN(CC)Cc1cc(C(C)=O)ccc1O | -16.1% (inactive)
14 | Cc1cccc([C@@H]2[C@@H]3C(=O)N(C)C(=O)[C@@H]3[C@@H]3C(=O)Nc4ccccc4C(=O)N23)c1 | -2.83% (inactive)
15 | COc1ccc(NC(=O)c2cccc(Cl)c2)c[n+]1[O-] | -4.4% (inactive)
16 | Cc1ccc(S(=O)(=O)N(CCCN(C)C)Cc2ccc3c(c2)OCO3)cc1 | 9.86% (inactive)
17 | Nc1ccn(C2CC(O)C(CO)O2)c(=O)n1 (stereo unspecified) | -2.7% (inactive)
18 | Cc1cccc2[nH]c(CN(C)C(=O)C3CCC(=O)N(CCc4ccccc4)C3)nc12 (stereo unspecified) | 17.9% (inactive)
19 | Cc1ccc(C(=O)Cc2nnc(C)s2)cc1 | 58.4% (active)
20 | Cc1ccc(NC(=S)Nc2ccc(F)cc2)cc1 | 27.7% (inactive)
21 | COc1cccc(NC(=O)CS(=O)(=O)c2cn(CC(=O)N3CCOCC3)c3ccccc23)c1 | -10.3% (inactive)

Row | Compound | inhibition
22 | COc1cccc(-c2nc3cc(C)ccc3o2)c1 | 65% (active)
23 | Cc1nc(NC(=O)C23CCC(C)(C(=O)O2)C3(C)C)sc1C (stereo unspecified) | -12.8% (inactive)
24 | O=C(Nc1ccc(C(=O)O)cc1)/C(=C\c1ccccc1)NC(=O)c1ccc(Br)cc1 | -9.04% (inactive)
25 | O=C(CC1Nc2ccccc2NC1=O)Nc1ccccc1 (stereo unspecified) | 38.2% (active)
26 | C=CCNC(=S)N/N=C/c1ccc(C)s1 | 39.3% (active)
27 | COc1cccc(-c2cccc(NC(=O)C3CCN(C4CCC4)CC3)c2)c1 | -10.9% (inactive)
28 | COc1cccc(OCC(O)CNC(=O)c2oc3c(C)c(C)ccc3c2C)c1 (stereo unspecified) | -9.45% (inactive)
29 | Cc1cc(/C=N/Nc2ccc([N+](=O)[O-])cn2)c(C)n1-c1cccc(C(=O)O)c1 | 81.9% (active)
30 | COc1cccc(C(=O)NNS(=O)(=O)c2ccc(F)cc2)c1 | 0.43% (inactive)
31 | O=C(Nc1cnccn1)c1cccnc1 | 11% (inactive)
32 | Cc1ccc(C(=O)N/C(=C\c2cn(S(=O)(=O)N(C)C)c3ccccc23)C(=O)N2CCCC2)cc1 | -2.9% (inactive)
33 | COc1ccc2oc(=O)cc(-c3cc4ccccc4o3)c2c1 | -7.01% (inactive)
34 | COC(=O)c1ccc(CNC(=O)c2ccc3oc(C(C)C)nc3c2)cc1 | 71.8% (active)
35 | COc1ccc(-c2noc(CN(C)S(=O)(=O)c3ccc(C)cc3)n2)cc1 | -3.7% (inactive)
36 | Cc1ccc(NC(=O)CCN2C(=O)c3ccccc3C2=O)cc1C | 7.31% (inactive)
37 | CCCCNC(=O)c1ccccc1NC(=O)C1=C(C)OCCS1 | 1.7% (inactive)
38 | Cc1ccc(N=C2NC(=O)c3cccc([N+](=O)[O-])c32)cc1 | 98.8% (active)
39 | COc1c(C(C)C)oc2cc3oc(=O)ccc3cc12 | 34% (inactive)
40 | COc1cc(C(=O)OCC(=O)NC(C)CCc2ccccc2)cc(OC)c1OC (stereo unspecified) | -9.96% (inactive)
41 | O=C(NCCN1CCCC(O)C1)c1cc(COc2c(F)cccc2F)on1 (stereo unspecified) | -6.84% (inactive)
42 | CNc1[nH]ncc1[N+](=O)[O-] | 120% (active)

Row | Compound | inhibition
43 | COc1ccc(NCCc2ccccn2)cc1 | 85% (active)
44 | CCOC(=O)[C@@H]1[C@H]2COc3cc(OC)ccc3[C@@H]2N2C(=O)N(c3cccc(C)c3)C(=O)[C@@]12C | -1.2% (inactive)
45 | Cc1c(Cl)cccc1NC(=O)NCCCN1CCCC1=O | 29.4% (inactive)
46 | CCOC(=O)c1sc2nc(SC)nc(-c3ccccc3)c2c1N | -14% (inactive)
47 | O=C(Cc1c(F)cccc1Cl)Nc1ccc(-n2cnnn2)cc1 | 12.8% (inactive)
48 | O=C(NC1CCCC1)C1CC(=O)N(c2ccc(F)cc2)C1 (stereo unspecified) | -11.9% (inactive)
49 | COc1cc(C(=O)NCc2ccncc2)cc(Br)c1OCc1ccccc1 | -9.85% (inactive)
50 | O=C(Cc1ccsc1)N1CCN(S(=O)(=O)c2cc(C(F)(F)F)cc(C(F)(F)F)c2)CC1 | -17.3% (inactive)
51 | O=C(NCCc1ccc2c(c1)OCCO2)c1cc2ccccc2o1 | 5.6% (inactive)
52 | C=CCN(CC=C)C(=O)COC(=O)c1n[nH]c2ccccc12 | 10.1% (inactive)
53 | Cc1c(C(N)=O)sc2ncn(CCOc3ccccc3)c(=O)c12 | 59.8% (inactive)
54 | COC(=O)CCNc1ccc2c(c1)OCCO2 | 155% (active)
55 | Cc1ccc(NC(=O)Nc2ccccc2)c(Br)c1 | 105% (active)
56 | Cc1nnc(N/N=C/c2cccs2)[nH]c1=O | 3.51% (inactive)
57 | C=CCOC(=O)C(=C)C | -5.85% (inactive)
58 | O=C(Nc1cccnc1)c1cc([N+](=O)[O-])ccc1Cl | -2.48% (inactive)
59 | CN1CCN(Cc2ccc(OC(F)(F)F)cc2)CC1 | -16.1% (inactive)
60 | Cc1cc(C)c2nc(N3CCC(C(=O)NCCN4CCOCC4)CC3)sc2c1 | 17.8% (inactive)
61 | C/C(=N\Nc1ccc(S(N)(=O)=O)cc1[N+](=O)[O-])c1cccs1 | 2.64% (inactive)
